Inconclusive results are not listed. Unmarked numbers belong to inactive results. Active and inactive are the calls of the source. Calls come from the whole dose curve; as a rule, active = well fitted inhibition curve with a large enough effect; inconclusive = small, poorly fitted or top-dose-only effect; inactive = flat fitted curve, though single readings scatter. Positions of bridges follow the written chain, without caps; N, C: chain ends. Non-standard residues stand in square brackets, D forms with d. Residues, ends and D or L forms follow the SMILES beside them. ξ: configuration not given here. *: point of attachment. Octanoyl(6-Me) = CCC(C)CCCCC(=O)*; ξThr(3R) = C[C@@H](O)C(N)C(=O)O; dDab = NCC[C@@H](N)C(=O)O; Dab = NCC[C@H](N)C(=O)O
% is set by controls: 0 for no effect and ±100 for the full control effect; potency is the fitted concentration of half-maximal effect.

In the test the test system is MCC-26. The test can be described thus: qHTS assay to identify novel small-molecules to repurpose for Merkel cell carcinoma treatment (AID 1296009). Note: nearly all actives have a fitted effect of over 60% in size. To be noted: MCC and control cell lines, CellTiter-Glo viability, 72 h; series mostly up to 46 µM; activity change, negative = cytotoxicity: at the top concentration. The text has this:
MCC is a rare and aggressive neuroendocrine skin cancer with limited treatment options. Approximately 80% of MCCs have the Merkel cell polyomavirus (MCPyV) DNA integrated into the host genome (virus-positive: VP-MCC) and viral oncogenes drive oncogenesis. The remaining MCCs are virus-negative (VN-MCC) and are caused by UV mutagenesis. To identify novel treatments for VP-MCC and/or VN-MCC we screened three VP-MCC cell lines (WAGA, MKL-1, MKL-2), three VN-MCC cell lines (MCC-13, MCC-26, UISO), and four immortalized, non-transformed control cell lines (HaCaT, HEK293T, CRL7250, NIH-3T3) against ~2,400 compounds in the NCGC Pharmaceutical Collection (NPC) and ~1,900 compounds in the Mechanism Interrogation PlatE (MiPE). Using cell viability as a readout (CellTiter-Glo assay) we found both overlapping and distinct drugs that can be repurposed for the treatment of VP-MCC and VN-MCC.
A high-throughput screen was conducted in 1536-well white flat bottom plates (Corning) on a Kalypsys robotic system. Cell lines WAGA, MKL-1, MKL-2, MCC-13, MCC-26, UISO, HaCaT, HEK293T, CRL7250, and NIH-3T3 were screened against 2 small molecule annotated drug libraries NPC and MIPE in dose response (8 and 11 pt. respectively) measuring cell viability after 72 hours of incubation. […] A 1,536 pintool (Kalypsys) was used to transfer 23 nL of compound in DMSO to the 1,536-well assay plates. After 72 hr incubation at 37 degree celsius, 2.5 uL of CellTiter-Glo (Promega) was dispensed into each well using a BiorapTR. Plates were incubated at room temperature for 10 min, transferred to a ViewLux (PerkinElmer) and the luminescence was recorded using an exposure time of 2 seconds. Relative luminescence units (RLUs) were normalized to in-plate controls (no cells as a positive (cytotoxicity) control, DMSO as negative control) and the normalized data was processed using NCATS in-house software.
On the technique in general: In qHTS, concentration-response curves come from the screen itself.
As for `c1ccc2c(Oc3nc(Nc4ccc(N5CCOCC5)cc4)c4ncn(C5CCCCC5)c4n3)cccc2c1`, the “activity change, negative = cytotoxicity” value was 1.28%.

Consider `CC1(C)CC(O)CC(C)(C)N1[O]`, for which the “activity change, negative = cytotoxicity” value was 0.93%.

As for `CN1CCc2c(c3ccccc3n2Cc2ccc(C(=O)NO)cc2)C1`, the “activity change, negative = cytotoxicity” value is -4.27%.

`NC[C@H]1O[C@H](O[C@H]2[C@@H](O)[C@@H](O[C@H]3O[C@H](CO)[C@@H](O)[C@H](N)[C@@H]3O)[C@H](N)C[C@@H]2N)[C@H](N)C[C@H]1O`: the “activity change, negative = cytotoxicity” value was 1.46%.

For `O=C(c1ccc(F)cc1)N1CCC[C@H](c2nc(-c3ccc(F)cc3)no2)C1`, the “activity change, negative = cytotoxicity” value is -3.78%.

With `O=C(C[C@@H]1CC=CCCC(=O)O[C@H](c2ccccc2)CNC1=O)NCc1ccc(Cl)cc1`, the “activity change, negative = cytotoxicity” value is -0.825%.

As for `O=C1c2c(O)cccc2[C@@H]([C@@H]2O[C@H](CO)[C@@H](O)[C@H](O)[C@H]2O)c2cc(CO)cc(O)c21`, the “activity change, negative = cytotoxicity” value was -2.12%.

Regarding `O=c1[nH]c(=O)n([C@H]2C[C@@H](O)[C@@H](CO)O2)cc1C=CBr`, the “activity change, negative = cytotoxicity” value is -2.72%.

Consider `COc1ccnc2[nH]cc(C(=O)C(=O)N3CCN(C(=O)c4ccccc4)C[C@@H]3C)c12`, for which the “activity change, negative = cytotoxicity” value is 3.89%.

On to `Nc1nc(N)c2nc(-c3cccc(O)c3)c(-c3cccc(O)c3)nc2n1`, for which the “activity change, negative = cytotoxicity” value was -13.1%.

Regarding `C=C(C)[C@@H]1CC[C@]2(C)CC[C@]3(C)[C@H](CC[C@@H]4[C@@]5(C)CC[C@H](O)C(C)(C)[C@H]5CC[C@]43C)[C@@H]12`, the “activity change, negative = cytotoxicity” value was 2.7%.

With `CN(C)CC(=O)N1CCC(c2ccc(NC(=O)c3ncc(C#N)[nH]3)c(C3=CCCCC3)c2)CC1`, the “activity change, negative = cytotoxicity” value is -11.1%.

For the compound `Cc1cnc(NC(=O)Nc2cc(Br)c(C)cc2OC[C@@H]2CNCCO2)cn1`, the “activity change, negative = cytotoxicity” value is -11%.

Regarding `Nc1nc(=O)n([C@H]2CSC(CO)O2)cc1F` (stereo not given in full), the “activity change, negative = cytotoxicity” value was -3.35%.

On to `CC(C)N1[N]C(=C2C=c3cc(O)ccc3=N2)c2c(N)ncnc21`, for which the Potency was 14800 nM (active).

For the compound `COc1cccc2c1C(=O)c1c(O)c3c(c(O)c1C2=O)C[C@@](O)(C(=O)CO)C[C@@H]3O[C@H]1C[C@H](N)[C@H](OC2CCCCO2)[C@H](C)O1` (stereo not given in full), the Potency was 3720 nM (active).

For `C[N+](C)([O-])CCNc1ccc(NCC[N+](C)(C)[O-])c2c1C(=O)c1c(O)ccc(O)c1C2=O`, the “activity change, negative = cytotoxicity” value was -12.8%.

For `C[C@]12CC[C@@H]3c4ccc(O)cc4CC[C@H]3[C@H]1CC[C@H]2O`, the “activity change, negative = cytotoxicity” value is -3.54%.

For the compound `OC[C@@H](O)[C@@H](O)[C@H](O)[C@@H](O)CO`, the “activity change, negative = cytotoxicity” value is 3.59%.

In the case of `Cc1cncc2cccc(S(=O)(=O)N3CCCN(C(=O)CN)C[C@@H]3C)c12`, the “activity change, negative = cytotoxicity” value was -10.5%.

With `N#CNC(=NCCCCCCOc1ccc(Cl)cc1)Nc1ccncc1`, the Potency is 14.8 nM (active).

As for `CCS(=O)(=O)Nc1ccc2[nH]c(O)c(C(=Nc3ccc(CN4CCCCC4)cc3)c3ccccc3)c2c1`, the Potency was 1480 nM (active).

Regarding `CCC(C)CCCCC(=O)N[C@@H](CCN)C(=O)NC(C(=O)N[C@H](CCN)C(=O)N[C@@H]1CCNC(=O)C([C@@H](C)O)NC(=O)[C@@H](CCN)NC(=O)[C@@H](CCN)NC(=O)[C@@H](CC(C)C)NC(=O)[C@H](Cc2ccccc2)NC(=O)[C@H](CCN)NC1=O)[C@@H](C)O` (stereo partly drawn) ({Octanoyl(6-Me)}-[Dab][ξThr(3R)][dDab][dDab][Dab]F[dL][dDab][dDab][ξThr(3R)]; lactam 4-C), the “activity change, negative = cytotoxicity” value was 1.27%.

As for `Nc1ccn(C[C@@H](CO)OCP(=O)(O)O)c(=O)n1`, the “activity change, negative = cytotoxicity” value was -5.12% [at 16.1 µM].

Turning to `O=c1ccn([C@@H]2O[C@H](CO)[C@H](O)[C@@H]2F)c(=O)[nH]1`, the “activity change, negative = cytotoxicity” value is 0.0235%.

For `CN[C@H](CC(C)C)C(=O)N[C@H]1C(=O)N[C@@H](CC(N)=O)C(=O)N[C@@H]2C(=O)N[C@H]3C(=O)N[C@H](C(=O)N[C@H](C(=O)O)c4cc(O)cc(O)c4-c4cc3ccc4O)[C@H](O)c3ccc(c(Cl)c3)Oc3cc2cc(c3O[C@@H]2O[C@H](CO)[C@@H](O)[C@H](O)[C@@H]2O[C@H]2C[C@](C)(N)[C@H](O)[C@H](C)O2)Oc2ccc(cc2Cl)[C@H]1O`, the “activity change, negative = cytotoxicity” value is 8.35%.

With `CCCCCCCN(CC)CCCC(O)c1ccc(NS(C)(=O)=O)cc1` (stereo not given), the “activity change, negative = cytotoxicity” value was -2.04%.

On to `CCc1cnn2c(NCc3ccc[n+]([O-])c3)cc(N3CCCC[C@@H]3CCO)nc12`, for which the Potency is 83.3 nM (active).

With `C[C@H](CCC(=O)O)[C@H]1CCC2C3C[C@H](O)[C@@H]4C[C@H](O)CC[C@]4(C)C3CC[C@@]21C` (stereo not given in full), the “activity change, negative = cytotoxicity” value is -2.71%.

For `COC(=O)[C@H](CCCN=C(N)N)NS(=O)(=O)c1ccc(C)cc1`, the “activity change, negative = cytotoxicity” value is -0.0988%.

For the compound `Cc1noc(-c2ccc(CSCCC(=O)O)cc2)c1NC(=O)OC(C)c1ccccc1Cl` (stereo not given), the “activity change, negative = cytotoxicity” value was -1.51%.

Regarding `N#CC(=C(O)c1ccc(Cl)cc1Cl)c1nc2cc(Cl)ccc2c(=O)[nH]1`, the “activity change, negative = cytotoxicity” value is -4.73%.

`CC(C)(O)CC[C@@H](O)[C@](C)(O)[C@H]1CC[C@@]2(O)C3=CC(=O)[C@@H]4C[C@@H](O)[C@@H](O)C[C@]4(C)[C@@H]3CC[C@]12C`: the “activity change, negative = cytotoxicity” value was -22.6%.

Take `CCN(CC)CCCCNc1ncc2c(n1)N(C)C(=O)N(c1c(Cl)c(OC)cc(OC)c1Cl)C2`: the “activity change, negative = cytotoxicity” value is -2.15%.

Take `O=C(O)CCCCC(CCSCc1ccccc1)SCc1ccccc1` (stereo not given): the “activity change, negative = cytotoxicity” value was 8.7%.

Regarding `CN[C@@H]1C[C@H]2O[C@@](C)([C@H]1OC)n1c3ccccc3c3c4c(c5c6ccccc6n2c5c31)C(=O)N[C@H]4O`, the Potency is 1660 nM (active).

As to `Cc1cnc(Nc2ccc(CN3CCOCC3)cc2)nc1Nc1cccc(S(=O)(=O)NC(C)(C)C)c1`, the Potency is 8330 nM (active).

For `COc1ccc(S(=O)(=O)Nc2cc(-c3c(O)ccc4ccccc34)c(O)c3ccccc23)cc1`, the “activity change, negative = cytotoxicity” value is -11.8%.

As for `C=CC1=C(C(=O)O)N2C(=O)[C@@H](NC(=O)C(=NO)c3csc(N)n3)[C@H]2SC1`, the “activity change, negative = cytotoxicity” value is 7.66%.

Take `O=C(NNC(=O)c1ccc(CNS(=O)(=O)c2ccc(F)c(Cl)c2)cc1)c1ccccc1`: the “activity change, negative = cytotoxicity” value is -0.268%.

Values taken from PubChem BioAssay (NCATS).
